Screens: PubChem, National Center for Advancing Translational Sciences (NCATS)
Pf growth 48h: inhibits P. falciparum growth in the first generation, 48 h. 5.9% of 310,000 active. Potency, µM (top dose mostly 28.7 µM), without a hit: at the highest dose activity change, negative = inhibition, actives largely listed as inhibitors. P. falciparum luciferase growth in erythrocytes, 48 h. AID 504832; further: on the % scale 0 is the no-effect control and ±100 the full control effect
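Firefly luciferase activity from engineered P. falciparum reports growth; inhibitors lower the luminescent signal. Cultures contained 2% hematocrit erythrocytes at 0.1% final parasitemia.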
AmpC inh no detg: AmpC beta-lactamase inhibition without detergent; P00811; AmpC nitrocefin hydrolysis, absorbance 480 nm, 0.0001% Triton; 0.52% of 330,000 active; AID 485341; Potency, µM (series often up to 57.1 µM), without a hit: at the top dose activity change, negative = inhibition, actives largely listed as inhibitors;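 further: plate controls were no compound for no effect and no enzyme for full effect; nearly all actives have a fitted effect of over 20% in size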
Target sequence (P00811 whole entry, looked up): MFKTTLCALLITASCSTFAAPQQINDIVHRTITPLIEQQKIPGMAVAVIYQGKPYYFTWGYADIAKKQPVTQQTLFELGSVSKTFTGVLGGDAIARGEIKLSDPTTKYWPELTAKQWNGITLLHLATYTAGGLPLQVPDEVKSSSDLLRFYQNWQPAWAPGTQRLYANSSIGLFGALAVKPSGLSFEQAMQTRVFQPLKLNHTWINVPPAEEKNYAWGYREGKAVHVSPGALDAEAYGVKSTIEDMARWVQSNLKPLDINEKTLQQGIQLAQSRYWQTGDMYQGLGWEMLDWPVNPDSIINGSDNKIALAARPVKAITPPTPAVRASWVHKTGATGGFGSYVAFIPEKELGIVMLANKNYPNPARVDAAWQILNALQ
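AmpC (5.3 nM in the dispensed reagent) in 20 mM phosphate pH 7.0 with 0.01% (detergent screen) or 0.0001% Triton X-100 was preincubated with compounds for 15 min at room temperature. Nitrocefin was then added from an 800 uM solution, and hydrolysis was followed at 480 nm.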
Sm TGR inh: S. mansoni TGR enzyme inhibition; AID 485364; Q962Y6; purified TGR, DTNB reduction, TNB absorbance 405 nm; 3% of 360,000 active; Potency, µM (doses to about 114 µM), inactives show at the highest dose activity change, negative = inhibition, usual class: inhibitors; further: on the % scale 0 is the no-effect control and ±100 the full control effect; nearly all actives have a fitted effect of over 60% in size
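Kinetic colorimetric format: TGR-catalysed, NADPH-driven DTNB reduction monitored via TNB absorbance. Enzyme dispensed at 20 nM; compound exposure 15 min at room temperature before reaction start.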
SARS PLP yeast: blocks SARS-CoV papain-like protease in a yeast assay; Potency, µM (top dose mostly 32.9 µM), for the others: at the top dose activity, positive = growth rescue, actives largely listed as activators; 0.19% of 330,000 active; AID 485353; S. cerevisiae expressing SARS-CoV PLpro, growth rescue; calls by dose curve; further: 0% is about no effect; nearly all actives have a fitted effect of over 55% in size
AmpC inh detg: AmpC beta-lactamase inhibition with detergent present | P00811 | AmpC hydrolysis of nitrocefin, absorbance 480 nm, 0.01% Triton | Potency, µM (titrated, usually from 114 µM), without a hit: top-dose activity change, negative = inhibition, hits mostly inhibitors | 0.041% of 370,000 active;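 further: 0% = no-compound wells and -100% = no-enzyme wells; nearly all actives have a fitted effect of over 25% in size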
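20 mM phosphate pH 7.0 + 0.01% (detergent screen) or 0.0001% Triton X-100; 5.3 nM AmpC reagent; cpd preinc 15 min RT; nitrocefin (800 uM stock) to start; A480 q20 s × 4 min; Activity was normalised to no-enzyme and no-compound control wells.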
Pf growth 96h: inhibits malaria parasite growth, 96 h | P. falciparum luciferase reporter growth, 96 h | Potency, µM (top dose mostly 28.7 µM), inactives show at the highest dose activity change, negative = inhibition, usual class: inhibitors | 6.9% of 320,000 active | AID 504834; further: on the % scale 0 is the no-effect control and ±100 the full control effect
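Two parasite generations (96 h, 37 C, 5% CO2) of compound exposure in infected erythrocytes (0.05% parasitemia, 2% hematocrit). Luciferase-reporter P. falciparum; decreased luminescence indicates inhibited growth, aimed at apicoplast-acting delayed death.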
The depositor's hits bear a star; ? = inconclusive; · = no result shown; [ ] = another dose, or the depositor's remark. Only some compounds are listed: those with a hit (about 12% of all), similar ones and a draw of the others. Unless noted, the call rests on the fitted dose curve; in most records, active means well fitted curve in the direction sought with a large enough effect; inconclusive means small, poorly fitted or top-dose-only effect, or another doubt; inactive means no such curve, though single readings can be large; an effect the other way counts as inactive or inconclusive. Potency means the concentration at half of the fitted maximal effect.

SMILES	Pf growth 48h	AmpC inh no detg	Sm TGR inh	SARS PLP yeast	AmpC inh detg	Pf growth 96h
COc1ccccc1NC(=O)C1=C(C)Nc2nc(CCCO)nn2C1c1cccc(O)c1 (centres undefined)	·	·	-1%	·	6%	·
Cc1nc2cc(C(=O)O)ccc2n1-c1ccccc1	·	-13%	-20%	-3%	-11%	?
COc1cccc(CNC(=O)CN2N=C(c3ccc(C)cc3)CCC2=O)c1	·	·	52%	·	10%	·
O=C(NCc1ccccc1Cl)c1ccc(Cn2c(=O)c3cccn3c3cccnc32)cc1	·	·	-5%	·	-13%	·
CN(Cc1ccco1)C(=O)C(Cc1ccccc1)NS(=O)(=O)c1ccc2c(c1)CCC(=O)N2 (centres undefined)	·	-5%	40µM*	5%	-11%	68%
C[C@H](CN1c2ccccc2Sc2cccnc21)N(C)C	?	·	·	·	·	6µM*
O=S(=O)(NCc1ccccc1)c1ccc(S(=O)(=O)N2CCCCC2)cc1	15%	-23%	-24%	-8%	0%	5.2µM*
Cc1cc(C(=O)Nc2nc(-c3ccccn3)cs2)ccc1[N+](=O)[O-]	9.3µM*	-31%	-4%	-20%	0%	?
CCOC(=O)C1CCCN(C(=O)CCCn2nc(C)n3c(cc4sccc43)c2=O)C1 (centres undefined)	·	35%	6%	3%	-14%	2.9µM*
Cc1ccccc1CC1(CO)CCCN(C(=O)c2cc(Cl)ccc2F)C1 (centres undefined)	2%	0%	-6%	0%	0%	20%
O=C(N/N=C\c1c(O)ccc2ccccc12)c1cncc(Br)c1	2.9µM*	-55%	-26%	?	3%	2.3µM*
O=C(CN1CCN(c2ccc(F)cc2)CC1)c1cccs1	0%	-21%	14µM*	-1%	5%	1%
COc1ccc(OC)c(Nc2nc(-c3cccs3)cs2)c1	1%	-53%	-9%	-18%	-2%	·
CCN(CC)C1CC(=O)N(c2cccc(Cl)c2)C1=O (centres undefined)	53%	-19%	4µM*	-23%	-8%	-8%
CCOc1ccccc1NS(=O)(=O)c1ccc2c(c1)CC(C)N2C(=O)C1CCC1 (centres undefined)	·	·	0%	·	1%	·
CN(C)CCNc1nc(-c2ccccc2)c2c(c1C#N)CC(C)(C)OC2	·	-3%	-19%	-1%	-12%	?
O=C(NC(=S)Nc1ccc(N2CCOCC2)cc1)c1cccc([N+](=O)[O-])c1	20%	-14%	40µM*	8%	-7%	130%
CO[C@H]1/C=C/O[C@@]2(C)Oc3c(C)c(O)c4c(O)c(c(/C=N\N5CCN(C6CCCC6)CC5)c(O)c4c3C2=O)NC(=O)/C(C)=C\C=C\[C@H](C)[C@H](O)[C@@H](C)[C@@H](O)[C@@H](C)[C@H](OC(C)=O)[C@@H]1C	-98%	·	·	·	·	-7%
CCOC(=O)N1CCN(C(=O)/C(=C/c2cccs2)NC(=O)c2ccc(OC)c(OC)c2)CC1	?	80%	-12%	4%	1%	20%
CC(C)(C)[C@@H]1COC(=O)[C@H](Cc2ccc(F)cc2)CC/C=C\C[C@@H](CC(=O)N(CCO)Cc2ccccc2)C(=O)N1	·	188%	·	-5%	·	·
O=C(Nc1nc(-c2ccccn2)cs1)Nc1ccc(F)cc1F	1.5µM*	87%	5%	-15%	0%	1.7µM*
Cc1ccc(-c2noc(C3CCCN(S(=O)(=O)c4ccc5ccccc5c4)C3)n2)o1 (centres undefined)	·	-18%	40µM*	-7%	?	?
COC(=O)c1c(NC(=O)CCC(=O)O)sc(Cc2ccccc2)c1C	12µM*	-15%	-2%	-2%	-1%	4%
Cc1c(N2C(=O)/C(=C/c3ccccc3)SC2=S)c(=O)n(-c2ccccc2)n1C	47%	5%	6%	-7%	-10%	86%
COCCN(C(=O)COC(=O)CSc1ccccc1)c1c(N)n(Cc2ccccc2)c(=O)[nH]c1=O	-11%	49%	-9%	2%	?	32%
Cc1cccc(C(=O)Nc2ccc(OCc3cc(=O)n4ccc(C)cc4n3)cc2)c1	·	·	-6%	·	-6%	·
